These results are taken from PubChem BioAssay (NCI).

The panel holds about 79,000 compounds, 15% with a hit somewhere; the sample as a whole holds those more often. A number with no mark means an inactive call. The source made the active and inactive calls. Cut-off read from the data, not from the text of the source: active = growth inhibition above about 70%; inactive = the rest.

The nature of experiment [1]: NCI Yeast Anticancer Drug Screen. Data for the rad50 strain (AID 155).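 Note: 0% = growth of vehicle-only cultures of the same strain.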 Particulars: S. cerevisiae rad50 strain growth inhibition; at 50.0 µM; stronger effect = higher value. In outline: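 Relative growth inhibition (compound vs vehicle) was measured in yeast with a defined repair-gene alteration.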
Experiment [2] can be described thus: NCI Yeast Anticancer Drug Screen. Data for the mec2-1 strain (AID 157). Particulars: S. cerevisiae mec2-1 strain, at 50.0 µM, stronger effect = higher value. In outline:
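Mutant yeast (mec2-1) grown with compound; growth inhibition relative to vehicle control reported.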

A short description of experiment [3]: NCI Yeast Anticancer Drug Screen. Data for the sgs1 mgt1 strain (AID 161).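 Note: 0% = growth of cultures given vehicle only.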 Particulars: S. cerevisiae sgs1 mgt1 strain, at 50.0 µM, stronger effect = higher value. In outline: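 Percent growth inhibition was derived by comparing compound-exposed mutant yeast with vehicle-exposed cultures. The strain carries alterations in DNA damage repair.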
A short description of experiment [4]: NCI Yeast Anticancer Drug Screen. Data for the cln2 rad14 strain (AID 165).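 Note: 0% = growth equal to vehicle treated cultures.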 The conditions noted are these: S. cerevisiae cln2 rad14 strain, at 50.0 µM, stronger effect = higher value. In outline:
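Readout is yeast growth inhibition versus vehicle-treated controls, using a strain with cln2 and rad14 alterations exposed to compound.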

Experiment [5] is described as follows: NCI Yeast Anticancer Drug Screen. Data for the bub3 strain (AID 167). Particulars: S. cerevisiae bub3 mutant strain, at 50.0 µM, stronger effect = higher value. In outline:
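Screening used yeast with an engineered genetic alteration affecting cell cycle control. Compound-exposed cultures were compared with vehicle cultures, and reduced growth was taken as inhibition.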

Experiment [6] is described as follows: NCI Yeast Anticancer Drug Screen. Data for the mlh1 rad18 strain (AID 175). Particulars: S. cerevisiae mlh1 rad18 strain growth inhibition; at 50.0 µM; stronger effect = higher value. In outline: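 Genetically defined yeast (DNA repair-deficient) exposed to compounds; growth inhibition determined relative to vehicle.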

As for `COc1ccc(-c2nc(N3CCCC3)no2)cc1`, the growth inhibition is -0.85% in experiment [1]; -4.65% in experiment [2]; 32.1% in experiment [3]; 3.85% in experiment [4]; 31.1% in experiment [5]; -20.9% in experiment [6].
With `CC(C)(C)NCC(CN1CCOCC1)C(=O)c1ccccc1` (stereo unspecified), the growth inhibition in experiment [1] is 48.5%; in experiment [2], 70.1% (active); in experiment [3] it was 57%; in experiment [4], 52.6%; in experiment [5] it was 74.2% (active); in experiment [6], 90.2% (active).
`O=C(O)c1cnc2c(ccc3[nH]cccc32)c1=O`: the growth inhibition in experiment [1] was -7.3%; in experiment [2], -33.8%; in experiment [3] it was -9%; in experiment [4], 15.6%; in experiment [5], 19.6%; in experiment [6] it was -2.8%.
Consider `O=[N+]([O-])c1cc(Cl)cc2cc(Br)cnc12`, for which the growth inhibition in experiment [1] is 4.2%; in experiment [2], 15.3%; in experiment [3], -19.9%; in experiment [4], 3.8%; in experiment [5], 10.5%; in experiment [6], 4.4%.
Take `CCCCCCC(=O)/C=C/c1ccccc1Cl`: the growth inhibition is -12.2% in experiment [1]; -29.6% in experiment [2]; -1.35% in experiment [3]; 10.3% in experiment [4]; 15.1% in experiment [5]; 10.1% in experiment [6].
As to `CC1=Nc2ccccc2C1(C)C`, the growth inhibition in experiment [1] was 8.25%; in experiment [2] it was 8.8%; in experiment [3], 15%; in experiment [4], 21.2%; in experiment [5] it was 4.55%; in experiment [6] it was 9.3%.
On to `CCOC(=O)c1cccc2ncccc12`, for which the growth inhibition was -1.6% in experiment [1]; 9.35% in experiment [2]; -2.8% in experiment [3]; -28.2% in experiment [4]; -9.05% in experiment [5]; 10.8% in experiment [6].
On to `CCO/C(C)=C(/C(C)=O)C(=O)NC1CCCCC1`, for which the growth inhibition in experiment [1] is -1.65%; in experiment [2], 15.5%; in experiment [3], -0.1%; in experiment [4], 9.75%; in experiment [5], -3.25%; in experiment [6], -11.2%.
As for `CC(C)SCCO`, the growth inhibition is -2.55% in experiment [1]; 10.2% in experiment [2]; 7.6% in experiment [3]; -9.65% in experiment [4]; -26.6% in experiment [5]; -13.4% in experiment [6].
On to `O=C(O)CCCCCCCCC(=O)O`, for which the growth inhibition was -7.55% in experiment [1]; -39% in experiment [2]; 7.9% in experiment [3]; -12.6% in experiment [4]; -23.8% in experiment [5]; -17.6% in experiment [6].
`CC1=C(C(=O)Nc2ccc([N+](=O)[O-])cc2)C(c2ccco2)C(C(=O)Nc2ccc([N+](=O)[O-])cc2)=C(C)N1`: the growth inhibition in experiment [1] is 30.2%; in experiment [2], 35.5%; in experiment [3] it was 34.4%; in experiment [4] it was 38.2%; in experiment [5], 43.5%; in experiment [6] it was 14.9%.
For `O=c1[nH]c(C(F)(F)F)c(CCc2ccccc2)c(=O)[nH]1`, the growth inhibition in experiment [1] is 3.5%; in experiment [2], 20.1%; in experiment [3], 36.9%; in experiment [4] it was -3.8%; in experiment [5], 36.3%; in experiment [6], 29.8%.
With `CCOCCOc1nc(C)cc(C)c1C#N`, the growth inhibition in experiment [1] was -30.9%; in experiment [2], -41.5%; in experiment [3], -8.05%; in experiment [4], -6.4%; in experiment [5], -29.5%; in experiment [6], -20.9%.
On to `c1ccc(C2=Nc3ccccc3N=C3CCCC32)cc1` (stereo unspecified), for which the growth inhibition is 45.2% in experiment [1]; 22.6% in experiment [2]; 3.3% in experiment [3]; 10.6% in experiment [4]; 21.4% in experiment [5]; 58.7% in experiment [6].
For `CC1(C)Cc2c(oc3ncnc(N)c23)CS1`, the growth inhibition was -10.3% in experiment [1]; -14.1% in experiment [2]; -8.8% in experiment [3]; -4.75% in experiment [4]; -4.65% in experiment [5]; 9.2% in experiment [6].
With `CCCCCCCSc1nc2ccc(N=Cc3ccccc3O)cc2s1`, the growth inhibition in experiment [1] was -9.8%; in experiment [2] it was -5.9%; in experiment [3], -16.9%; in experiment [4] it was -3.25%; in experiment [5] it was -0.9%; in experiment [6] it was -24.4%.
`CC(C)c1ccc(Cc2ccc(C(C)C)c(NC(=O)C(=O)Cc3cnc4ccccc4n3)c2C(C)C)c(C(C)C)c1NC(=O)C(=O)Cc1cnc2ccccc2n1`: the growth inhibition in experiment [1] is -28.4%; in experiment [2], -18.4%; in experiment [3], -24.9%; in experiment [4], 14.3%; in experiment [5], -13.2%; in experiment [6], -28.8%.
For `CCOc1ccc(/C(Cl)=C(\C=O)c2ccc(OC)c(OC)c2)cc1OCC`, the growth inhibition in experiment [1] is -0.1%; in experiment [2], -4.8%; in experiment [3], 3.25%; in experiment [4], -2.2%; in experiment [5], -3.6%; in experiment [6] it was 2.55%.
Take `CC(C)(C)NC(=O)NC(C)(C)C`: the growth inhibition in experiment [1] was -15.1%; in experiment [2], -7.95%; in experiment [3] it was 7.3%; in experiment [4], 14.8%; in experiment [5], 20.9%; in experiment [6], 4.45%.
For the compound `c1ccc(Cn2c(-c3ccccc3)c[n+]3ccccc23)cc1`, the growth inhibition in experiment [1] was -11.4%; in experiment [2] it was -10.1%; in experiment [3], 5.35%; in experiment [4], -49.4%; in experiment [5], 10.3%; in experiment [6], -6.4%.
Consider `O=C(NC(=S)OC1CCCC1OC(=S)NC(=O)c1ccccc1)c1ccccc1` (stereo unspecified), for which the growth inhibition is -21.5% in experiment [1]; -12.6% in experiment [2]; -10.1% in experiment [3]; 14.5% in experiment [4]; -13.2% in experiment [5]; -33.7% in experiment [6].
